LMP1 NFkB inh = reduces LMP1-driven NF-kappaB luciferase signal; inhibition, % at 12.5 µM; 0.69% of 350,000 active; LMP1-induced NF-kappaB luciferase reporter cells, luminescence; AID 504558; in the data active means inhibition above about 41%; inconclusive means no clear call, values can overlap the other calls
TROY NFkB inh = TROY signaling inhibition | Q293 LMP1-TROYcd NF-kB luciferase reporter, 4 h | inhibition, % at 10 µM | 0.98% of 360,000 active | AID 1347056;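 active means compounds whose plate-normalised and pattern-corrected inhibition of the luciferase reporter signal at the single screening dose is 50% or more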
LGR2 inh = Drosophila LGR2 receptor signaling inhibition; inhibition, % at 9.99 µM; 0.35% of 380,000 active; HEK293 LGR2, CRE-luciferase, bursicon-stimulated, 4 h; AID 720647;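 active means drop in luminescence signal, shown as inhibition above about 50% in the replicate tests, limit read from the data, passing the limit was not always enough; inconclusive means probably only some replicates passing the limit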;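 further: agonist challenge used bursicon conditioned medium at about half maximal strength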
TWEAK-Fn14 inh = inhibitors of TWEAK-Fn14 interaction signaling; TWEAK-stimulated Fn14 reporter cells, luciferase luminescence, 8 h; inhibition, % at 10 µM; 2% of 360,000 active; in the data active means inhibition above about 50%
HSF1 inhib = HSF1 inhibition | activity change, negative = inhibition, % at 7.5 µM (by protocol) | NIH3T3-HGL HSE-luciferase, MG132-induced, luminescence 8 h; stronger effect = lower value | 0.77% of 300,000 active;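 active means more than half of replicate wells show activity change below -50%, luminescence cut by over half; inconclusive means some wells, but at most half, below -50%; inactive means no replicate well below -50%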;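 further: luciferase reports HSF-1 transcriptional activity via heat shock element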
HSF1 activator = increases HSF-1 driven luciferase reporter signal; activation, % at 9 µM; 1.7% of 300,000 active; NIH3T3-HGL HSF-1 luciferase reporter, MG132, 8 h; 100% = twice DMSO control signal; AID 504408;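 active means mean replicate activation of at least 50% with a set share of replicates each reaching 50%; inconclusive means only one of those two conditions met; inactive means mean below 50% and too few replicates reaching it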
Of the large screens only hits and unclear results are named; the others gave an inactive call. Hits are enriched below; roughly 3.6% of the tested compounds scored in any of these assays.

COc1cc(OC)c2c(-c3cccc(-c4ccc(C(C)=O)cc4)c3)cc(=O)oc2c1	TROY NFkB inh 56, TWEAK-Fn14 inh 77 (no result: LGR2 inh, HSF1 inhib, HSF1 activator)
CCc1cccc(OCCCN2C(=O)NC(C)(C)C2=O)c1	none (no result: LGR2 inh)
CN(C)S(=O)(=O)c1ccc(C(=O)NCc2ccccc2)cc1	none (no result: LGR2 inh)
CC(C)(C)NC(=O)C(c1ccncc1)N(C(=O)c1csnn1)c1cccc2ccccc12 (stereo unspecified)	none
Cc1ccc(O)c(C=Nc2cc(C)ccc2O)c1	none (no result: LGR2 inh)
O=C(C1CCCCC1)N1CCN(c2ncccn2)CC1	LMP1 NFkB inh 48 (no result: HSF1 inhib, HSF1 activator)
O=C(Cc1ccccn1)N1CC(=O)N2[C@H](C1)[C@@H](c1ccc(C#CC3CCCC3)cc1)[C@@H]2CO	none (no result: LMP1 NFkB inh, TROY NFkB inh, TWEAK-Fn14 inh, HSF1 inhib, HSF1 activator)
O=C(C[C@@H]1CC[C@@H]2[C@H](COC[C@H](O)CN2C(=O)c2ccccc2)O1)NCc1ccc(-c2ccccc2)cc1	none (no result: LMP1 NFkB inh, TROY NFkB inh, TWEAK-Fn14 inh, HSF1 inhib, HSF1 activator)
Cc1cccc(CS(=O)(=O)c2ncc(Cl)c(C(=O)Nc3c(C)cccc3C)n2)c1	TROY NFkB inh 67, TWEAK-Fn14 inh 90, HSF1 activator 482
O=C(Nc1cccc2c1CCCC2)c1cc([N+](=O)[O-])ccc1Cl	LMP1 NFkB inh 54, TWEAK-Fn14 inh 51, HSF1 activator 55 (no result: LGR2 inh)
CC(C)(C)N(Cc1ccc2c(c1)OCO2)C(=O)/C=C\S(=O)c1ccccc1 (stereo unspecified)	LGR2 inh 58.8, TWEAK-Fn14 inh 87.5 (no result: HSF1 inhib, HSF1 activator)
Cc1csc2ncnc(N3CCN(C(=S)Nc4ccc(F)cc4F)CC3)c12	TROY NFkB inh 89.8, TWEAK-Fn14 inh 54.5 (no result: LMP1 NFkB inh)
Cc1ccc2oc(-c3ccccc3)nc2c1	HSF1 activator 69 (no result: LGR2 inh)
Cc1ccc2[nH]c3c(N4CCCCCC4)ncnc3c2c1	none (no result: LMP1 NFkB inh, TROY NFkB inh, LGR2 inh, TWEAK-Fn14 inh)
CC(C)Cc1cc(C(=O)N2CCN(C(c3ccccc3)c3ccccc3)CC2)no1	none
Oc1ccc(/C=N/NC(=S)Nc2cccnc2)cc1O	none
CO[C@@H]1CN(C)C(=O)c2ccc(NS(=O)(=O)CC(F)(F)F)cc2OC[C@H](C)N(C)C[C@@H]1C	none (no result: LMP1 NFkB inh, TROY NFkB inh, TWEAK-Fn14 inh, HSF1 inhib, HSF1 activator)
Cc1ccccc1N1C(=O)C(Oc2ccc(Cl)cc2)C1CNCCCOC(C)C (stereo unspecified)	none
CCCCCc1ccc(OCCCC[n+]2cccc(C)c2)c(CCCCC)c1	TROY NFkB inh 59, LGR2 inh inconclusive, TWEAK-Fn14 inh 70
CO[C@H](CN(C)S(=O)(=O)c1cccc(Cl)c1)[C@H](C)CN([C@H](C)CO)S(=O)(=O)c1cccc(Cl)c1	none (no result: LMP1 NFkB inh, TROY NFkB inh, TWEAK-Fn14 inh, HSF1 inhib, HSF1 activator)
COc1cccc(C(=O)OCC(=O)NC23CC4CC(CC(C4)C2)C3)c1	none (no result: HSF1 inhib, HSF1 activator)
O=C(CSc1nc2nc(-c3cccs3)cc(C(F)(F)F)c2c(=O)[nH]1)Nc1c(F)c(F)c(F)c(F)c1F	TROY NFkB inh 57, TWEAK-Fn14 inh 66
O=C(c1ccco1)N(Cc1ccc([N+](=O)[O-])cc1)c1ccc(Br)cc1	HSF1 activator 57 (no result: LGR2 inh)
CCOC(=O)CN(C(=O)CSc1nnc(-c2ccncc2)n1CCCOC)c1ccccc1	TROY NFkB inh 58 (no result: LGR2 inh)
COc1cccc(Nc2nc(N)c([N+](=O)[O-])c(NCc3ccccc3)n2)c1	TWEAK-Fn14 inh 51, HSF1 activator 70
COc1ccc(-c2nsc3c(N4CCCCC4)ncnc23)cc1	TROY NFkB inh 80, TWEAK-Fn14 inh 102, HSF1 inhib -80 (no result: LGR2 inh)
Cc1cc(O)c(NC(=O)c2cc([N+](=O)[O-])ccc2Cl)cc1C	HSF1 activator 100
COc1ccc(C(=O)NC(=S)Nc2ccc(CN3CCOCC3)cc2)cc1Cl	none
C[C@H]1CN([C@@H](C)CO)C(=O)c2cc(-c3ccccc3F)cnc2O[C@@H]1CN(C)Cc1ccccc1	none (no result: LMP1 NFkB inh, TROY NFkB inh, TWEAK-Fn14 inh, HSF1 inhib, HSF1 activator)
COCC#Cc1ccc2c(c1)O[C@H](CN(C)C(=O)NC(C)C)[C@@H](C)CN([C@@H](C)CO)S2(=O)=O	none (no result: LMP1 NFkB inh, TROY NFkB inh, TWEAK-Fn14 inh, HSF1 inhib, HSF1 activator)
COc1cccc(C(=O)CSc2nccn2C)c1	TWEAK-Fn14 inh 86
CCOC(=O)CSc1nnc(-c2ccccc2)c(-c2ccccc2)n1	HSF1 inhib -82
O=C(C[C@@H]1C=C[C@H](NC(=O)NC2CCCCC2)[C@@H](CO)O1)NCc1ccccc1	none (no result: LMP1 NFkB inh, TROY NFkB inh, TWEAK-Fn14 inh, HSF1 inhib, HSF1 activator)
CCCNC(=O)C[C@H]1C[C@H]2c3cc(NC(=O)c4cccnc4)ccc3O[C@H]2[C@H](CO)O1	none (no result: LMP1 NFkB inh, TROY NFkB inh, TWEAK-Fn14 inh, HSF1 inhib, HSF1 activator)
COc1ccc(OCCCCn2c(CO)nc3ccccc32)cc1	TWEAK-Fn14 inh 69, HSF1 inhib -54
CC(=O)n1cc(N(C(=O)CCl)c2ccc([N+](=O)[O-])cc2)c2ccccc21	HSF1 activator 74.9
C[C@H]1CN([C@@H](C)CO)C(=O)c2cc(NC(=O)c3ccncc3)ccc2O[C@@H]1CN(C)S(=O)(=O)c1ccc(F)cc1	none (no result: LMP1 NFkB inh, TROY NFkB inh, TWEAK-Fn14 inh, HSF1 inhib, HSF1 activator)
Cc1ccc(NC(=O)Nc2ccc3c(c2)C(=O)N(C)[C@@H]2CC[C@@H](CC(=O)O)O[C@H]2CO3)cc1	none (no result: LMP1 NFkB inh, TROY NFkB inh, TWEAK-Fn14 inh, HSF1 inhib, HSF1 activator)
COc1ccc(Cn2c(/C=C/c3ccccc3)nc3ccccc32)cc1	HSF1 activator inconclusive (no result: LGR2 inh)
C/C=C/COC(=O)C1=C(C)NC(=O)NC1c1ccc2c(c1)OCO2 (stereo unspecified)	none
CC(C)NC(=O)N(C)C[C@@H]1Oc2ccc(NS(=O)(=O)c3ccccc3)cc2CC(=O)N([C@@H](C)CO)C[C@H]1C	none (no result: LMP1 NFkB inh, TROY NFkB inh, TWEAK-Fn14 inh, HSF1 inhib, HSF1 activator)
COc1ccc(C2=NN(C(=O)CN3CCCC3)C(c3ccc(OC)cc3)C2)cc1 (stereo unspecified)	HSF1 activator 55 (no result: LMP1 NFkB inh)
CCC(C)c1ccc2oc(-c3ccc(NC(=O)Cn4cnc5c(=O)n(C)c(=O)n(C)c54)cc3)nc2c1 (stereo unspecified)	TROY NFkB inh 64 (no result: LGR2 inh)
CC(C)N(Cc1cn[nH]c1-c1ccc(-c2ccccc2)cc1)Cc1nccn1C	HSF1 activator 59
Cc1ccc(C(=O)O/N=C(\N)c2ccccn2)cc1	LMP1 NFkB inh 79, TROY NFkB inh 84, LGR2 inh 101, TWEAK-Fn14 inh 103, HSF1 inhib -81
C[C@H]1CN([C@@H](C)CO)C(=O)c2cc(NS(=O)(=O)c3ccccc3)ccc2O[C@H]1CN(C)Cc1ccc2c(c1)OCO2	none (no result: LMP1 NFkB inh, TROY NFkB inh, TWEAK-Fn14 inh, HSF1 inhib, HSF1 activator)
Cc1cccc(CS(=O)(=O)c2ncc(Cl)c(C(=O)NCc3ccccc3)n2)c1	TROY NFkB inh 63, TWEAK-Fn14 inh 97, HSF1 activator 327
CCN(CC(=O)NCc1ccc(F)cc1)CC(=O)Nc1cc(S(=O)(=O)N(C)C)ccc1C	LMP1 NFkB inh 44 (no result: HSF1 inhib, HSF1 activator)
C/C=C/c1ccc([C@H]2[C@@H](CO)N(CC3CC3)C23CN(S(C)(=O)=O)C3)cc1	none (no result: LMP1 NFkB inh, TROY NFkB inh, TWEAK-Fn14 inh, HSF1 inhib, HSF1 activator)
COc1ccc(C(C)(C)C)cc1NC(=O)CCNC(=O)c1ccco1	TWEAK-Fn14 inh 91
CC1CCC/C(=N/Nc2nc3ccccc3s2)C1 (stereo unspecified)	none
CCC(C)(C)c1ccc(OCCCC[n+]2ccccc2)c(C(C)(C)CC)c1	TROY NFkB inh 51, TWEAK-Fn14 inh 79
COc1ccc(CC(=O)Nc2cccc(-c3cn4ccccc4n3)c2)cc1	none
C=CCn1c(=NC(=O)C2CC2)sc2cc(NC(C)=O)ccc21	HSF1 inhib -55

High-throughput results deposited in PubChem BioAssay by several laboratories.
